High-throughput results as filed in PubChem BioAssay.
RE007 growth inh: less growth of the S. pombe RE007 Vpr strain. actives 0.21% (n = 360,000). S. pombe RE007 Vpr strain, BacTiter-Glo ATP luminescence, 24 h. Potency, µM (titrated, usually from 92.2 µM), most hits filed as inhibitors; active = well fitted falling curve with a large enough effect; inconclusive = small, poorly fitted or top-dose-only effect; inactive = no such curve, though single readings can be large or run the other way; note: nearly all actives have a fitted effect of over 50% in size
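Fission yeast strain RE007, carrying one chromosomally integrated HIV-1 vpr copy, was seeded at OD 0.01 in PMG+AL medium with 23 nL pinned compound. After 24 h at 30 °C and 99% humidity, viability was read by BacTiter-Glo luminescence.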
AMA1 RON2 block: disrupts binding of P. falciparum AMA1 to RON2; AlphaScreen AMA1-biotinylated RON2 peptide binding; Potency, µM (doses to about 58.2 µM), most hits filed as inhibitors; actives 0.2% (n = 360,000); AID 720542; note: nearly all actives have a fitted effect of over 45% in size
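AMA1 (3D7) with his tag at 25 nM final met compounds first, then biotinylated RON2 peptide at 25 nM; detection used donor plus acceptor beads, 10 µg/mL apiece, read by AlphaScreen after 30 min at room temperature.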
Sm TGR inh: inhibitors of Schistosoma mansoni thioredoxin glutathione reductase. Potency, µM (titrated, usually from 114 µM), most hits filed as inhibitors. actives 3% (n = 360,000). purified TGR, DTNB reduction, TNB absorbance 405 nm. Q962Y6; note: nearly all actives have a fitted effect of over 60% in size
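First, TGR (20 nM dispensed) and NADPH were mixed with compound. Second, a 15 min room-temperature incubation followed. Third, further NADPH and then DTNB were added to start the reaction. Finally, TNB absorbance was monitored kinetically.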
AmpC no deterg: AmpC beta-lactamase inhibition without detergent | P00811 | AmpC nitrocefin hydrolysis, absorbance 480 nm, 0.0001% Triton | Potency, µM (highest dose often 57.1 µM), actives largely listed as inhibitors | actives 0.52% (n = 330,000); note: nearly all actives have a fitted effect of over 20% in size
Target sequence (P00811 whole entry, looked up): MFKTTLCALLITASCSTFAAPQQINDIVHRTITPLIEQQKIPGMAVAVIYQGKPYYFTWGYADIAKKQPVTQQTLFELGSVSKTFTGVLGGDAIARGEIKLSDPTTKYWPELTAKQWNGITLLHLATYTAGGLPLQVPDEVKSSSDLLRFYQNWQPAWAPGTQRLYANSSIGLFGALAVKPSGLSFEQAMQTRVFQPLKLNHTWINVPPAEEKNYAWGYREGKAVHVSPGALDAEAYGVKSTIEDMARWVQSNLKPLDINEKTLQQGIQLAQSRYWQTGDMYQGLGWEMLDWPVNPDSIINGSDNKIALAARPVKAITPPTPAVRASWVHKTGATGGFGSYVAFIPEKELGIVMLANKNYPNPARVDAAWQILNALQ
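AmpC (5.3 nM in the dispensed reagent) in 20 mM phosphate pH 7.0 with 0.01% (detergent screen) or 0.0001% Triton X-100 was preincubated with compounds for 15 min at room temperature. Nitrocefin was then added from an 800 uM solution, and hydrolysis was followed at 480 nm.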
AmpC inh detg: blocks E. coli AmpC beta-lactamase in detergent assay; P00811; AmpC hydrolysis of nitrocefin, absorbance 480 nm, 0.01% Triton; Potency, µM (doses to about 114 µM), actives largely listed as inhibitors; actives 0.041% (n = 370,000); note: nearly all actives have a fitted effect of over 25% in size
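20 mM phosphate pH 7.0 + 0.01% (detergent screen) or 0.0001% Triton X-100; 5.3 nM AmpC reagent; cpd preinc 15 min RT; nitrocefin (800 uM stock) to start; A480 q20 s × 4 min; Activity was normalised to no-enzyme and no-compound control wells.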
Large screens that a line does not name were inactive. A selection: hits, their analogues and other compounds. The true share with any hit is near 3.2%. Unless noted, calls come from the whole dose curve; as a rule, active = well fitted curve in the direction sought with a large enough effect; inconclusive = small, poorly fitted or top-dose-only effect, or another doubt; inactive = no such curve, though single readings can be large; an effect the other way counts as inactive or inconclusive.

COc1cc2c(cc1NC(=O)c1ccc3c(c1)OCO3)oc1ccccc12	none
Cc1ccc(CSc2nnc3c(n2)OC2(Nc4ccccc4-3)C(=O)Nc3ccc(F)cc32)cc1 (stereo not given)	AmpC no deterg inconclusive
Cn1c(=O)c2c(nc(N3CCCCCC3)n2CC(O)COc2ccccc2)n(C)c1=O (stereo not given)	none
COc1ccc(OC)c2c(C)c(C)[nH]c12	Sm TGR inh 32µM
CCCOc1ccc(N2C(=O)CC(NCCc3ccc(S(N)(=O)=O)cc3)C2=O)cc1 (stereo not given)	RE007 growth inh inconclusive, Sm TGR inh 45µM, AmpC inh detg inconclusive
O=C(OCc1nnc(-c2ccc([N+](=O)[O-])cc2)o1)C1CC(=O)N(CCc2ccccc2)C1 (stereo not given)	Sm TGR inh 89µM
CCOc1ccccc1N1CSC2=C(C#N)C(c3c(OC)ccc4ccccc34)CC(=O)N2C1 (stereo not given)	Sm TGR inh 13µM
COc1cc(-c2nnc(SCC(=O)c3ccccc3)o2)cc(OC)c1OC	none
CCN1CCN(C(=O)c2cc(-c3ccco3)nc3ccccc23)CC1	Sm TGR inh 28µM
COc1ccc(CNC(=O)c2cc3oc4ccccc4c3n2C)cc1OC	none (no result: RE007 growth inh, AMA1 RON2 block, AmpC no deterg)
CCN(CC)c1ccc(C=Nc2ccccc2)c(O)c1	none
O=C(CCl)N(CCc1ccccc1)CCc1ccccc1	Sm TGR inh 13µM
COc1ccc(NC(=O)CCc2nnc3n(CC(C)C)c(=O)c4ccccc4n23)cc1	none (no result: RE007 growth inh, AMA1 RON2 block, AmpC no deterg)
Cc1ccc2c(c1C)NC(C(=O)O)C1CC=CC21 (stereo not given)	AMA1 RON2 block 12µM, Sm TGR inh 2.5µM, AmpC inh detg inconclusive
Cc1ccc2c(c1)Oc1ccc(NC(=O)CCl)cc1C(=O)N2	Sm TGR inh 11µM
CC(=C\C(=O)O)/C(=C/c1ccc(C)o1)C(=O)O	Sm TGR inh 32µM
COc1ccc(C(C(=O)NCc2ccccc2)N(C(=O)Cn2nnc3ccccc32)c2ccc(OC)cc2)cc1 (stereo not given)	none (no result: RE007 growth inh, AMA1 RON2 block, AmpC no deterg)
CCOCCn1ccc2c(OCC(=O)Nc3cc(C(F)(F)F)ccc3Cl)cccc2c1=O	none (no result: RE007 growth inh, AMA1 RON2 block, AmpC no deterg)
COc1ccccc1N1CCN(C(=O)c2c(C)oc3ncn(C)c(=O)c23)CC1	none (no result: RE007 growth inh, AMA1 RON2 block, AmpC no deterg)
Cc1ccc(/C=C/C(=O)OC(C)C(=O)Nc2ccc(Cl)cn2)o1 (stereo not given)	Sm TGR inh 13µM
Cc1nnc(SCc2ccccc2Cl)c2cc3occc3n12	none (no result: RE007 growth inh, AMA1 RON2 block, AmpC no deterg)
CC(=O)/C=C/n1c(=S)oc2ccccc21	RE007 growth inh 40µM, Sm TGR inh 2.5µM
COc1cccc(-n2c(SCc3ccc(F)cc3)nc3c([nH]c4ccccc43)c2=O)c1	none (no result: RE007 growth inh, AMA1 RON2 block, AmpC no deterg)
CS(=O)(=O)c1ccc(C(=O)NCCN2C(=O)S/C(=C\c3cccnc3)C2=O)cc1[N+](=O)[O-]	Sm TGR inh 8.91µM
Cc1ccc(S(=O)(=O)Cc2ccc(C(=O)N3CCN(c4cccc(C)c4C)CC3)o2)cc1	Sm TGR inh inconclusive
CCOC(=O)C(=O)NCC(c1ccco1)S(=O)(=O)c1cccs1 (stereo not given)	Sm TGR inh 2.5µM
COc1ccc(C2=NN(c3nc(-c4ccccc4)c(CC(=O)O)s3)C(c3ccco3)C2)cc1 (stereo not given)	Sm TGR inh 20µM, AmpC no deterg 14µM
Clc1ccccc1C(c1nnnn1Cc1ccco1)N1CCN(Cc2ccco2)CC1 (stereo not given)	Sm TGR inh 32µM
NS(=O)(=O)c1ccc(NC(=S)Nc2cc(Cl)c(Cl)cc2Cl)cc1	Sm TGR inh 32µM
O=C(/C=C/c1ccco1)NC1=NCCS1	Sm TGR inh 45µM
CCN1CCN(C(c2ccc(SC)cc2)c2c(O)cc(C)n(CCOC)c2=O)CC1 (stereo not given)	Sm TGR inh 7.1µM (no result: RE007 growth inh, AMA1 RON2 block, AmpC no deterg)
CC1CCN(C(=O)CSc2nc(-c3ccccc3)no2)CC1	none (no result: RE007 growth inh, AMA1 RON2 block, AmpC no deterg)
